Pf growth 48h = inhibits P. falciparum growth in the first generation, 48 h. P. falciparum luciferase growth in erythrocytes, 48 h. Potency, µM (highest dose often 28.7 µM), inactives show at the highest dose activity change, negative = inhibition, hits mostly inhibitors. 310,000 compounds, 5.9% hits; note: potency is the fitted concentration of half-maximal effect; % is set by controls: 0 for no effect and ±100 for the full control effect
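Luciferase-expressing parasites in RBCs, 2% Hct / 0.1% parasitemia final; RPMI 1640 + 0.5% Albumax; 37 C, 5% CO2, one generation; luminescence read-out, lower signal = inhibition.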
HCMV inh = blocks human cytomegalovirus replication; 410,000 compounds, 4.5% hits; HFF cells, HCMV-luciferase reporter, 72 h; active compounds read low; activity change, negative = inhibition, % at 57.5 µM; in the data active = activity change below about -60%; inconclusive = no clear call, values can overlap the other calls; inactive = above about -39%; note: % is set by controls: 0 for no effect and ±100 for the full control effect
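Human foreskin fibroblasts infected with luciferase-reporter HCMV at MOI 1 PFU/cell, compounds at two doses. Luciferase measured 72 h post infection; normalized to buffer-only basal and Salinomycin (10uM) controls.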
CHX counter = counter-screen for Shiga toxin inhibitors: cycloheximide protein synthesis inhibition; cell reporter, cycloheximide protein synthesis inhibition counterscreen; max response, %; 300,000 compounds, 12% hits; in the data active = max response mostly above about 13%, no sharp cut-off; inactive = mostly below about 14%; note: read at 38.3 µM for the half of the compounds with a filed dose; 0% is about no effect
Shiga inhibitor = blocks Shiga toxin action in Vero cells. Vero cells, Shiga toxin protein synthesis inhibition reporter. 290,000 compounds, 9.2% hits. inhibition, % at 38.7 µM; in the data active = inhibition mostly above about 28%, no sharp cut-off; inactive = mostly below about 43%; note: 0% is about no effect
Pf growth 96h = P. falciparum growth inhibition at 96 hour, primary screen for plastid delayed-death inhibitors; 320,000 compounds, 6.9% hits; P. falciparum luciferase reporter growth, 96 h; Potency, µM (doses to about 28.7 µM), without a hit: top-dose activity change, negative = inhibition, hits mostly inhibitors; note: potency is the fitted concentration of half-maximal effect; % is set by controls: 0 for no effect and ±100 for the full control effect
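Plates of compound plus infected erythrocytes (2% hematocrit, 0.05% parasitemia final) incubate 96 hours, 37 C, 5% CO2. Detection reagent added; reduced luminescence from the parasites' luciferase reporter flags inhibition.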
* hit, by the source's call; i = inactive; ? = inconclusive; · = not tested or not shown. Shown are actives, neighbours in structure and some others; about 20% of the full set was active somewhere. Unless noted, calls come from the whole dose curve; as a rule, active = well fitted inhibition curve with a large enough effect; inconclusive = small, poorly fitted or top-dose-only effect, or another doubt; inactive = no such curve, though single readings can be large or run the other way.

SMILES | Pf growth 48h | HCMV inh | CHX counter | Shiga inhibitor | Pf growth 96h
COc1ccccc1C(=O)Nc1ccc(S(=O)(=O)N2CCCC2)cc1 | -27% | -9 | -2 | 10 | 82%
Cc1ccc(N(C)S(=O)(=O)c2cccc(C(=O)OCC(=O)N3CCCC(C)C3)c2)cc1 (centres undefined) | -14% | 0 | · | · | 15%
Cc1cc(C)c(NC(=O)CSc2nnc(CNC(=O)c3ccco3)o2)c(C)c1 | -20% | -33 | -3 | -6 | 9.3µM*
COc1cc(C2c3cc4c(cc3C3OC(=O)C2C3CO)OCO4)cc(OC)c1OC (centres undefined) | · | -76* | · | · | ·
CC(=O)N(C)c1ccc(N=Cc2c(O)ccc3ccccc23)cc1 | 17% | 4 | 17* | 25* | 286%
Cc1ccc(N2CC(NC(=O)c3ccc(S(=O)(=O)N(C)C)cc3)CC2=O)cc1C (centres undefined) | · | 35 | · | · | ·
COC(=O)c1ccc(N2CCCCC2)c(N)c1 | 77% | 105 | 57* | 100* | -22%
O=C(CCl)Nc1cc2[nH]c(=O)[nH]c2cc1Br | 2.3µM* | -105* | 6 | -3 | 7.4µM*
O=C(CN(C1CCCCC1)S(=O)(=O)c1ccc(Br)cc1)NCc1cccnc1 | -29% | -20 | -4 | -7 | 29%
Cc1ccc(NC(=O)c2ccccc2-c2cc(C)no2)cc1 | ? | -23 | 3 | -6 | 12%
Cc1ccc(C)c(NC(=O)c2ccccc2NC(=O)C2CCCO2)c1 (centres undefined) | 3% | -32 | 2 | 13 | ?
O=C(NCCN1CCN(c2cccc(Cl)c2)CC1)c1ccc(CSc2nc3ccncc3[nH]2)cc1 | 1.7µM* | -79* | -3 | 19 | ?
O=C1NC(CCc2ccccc2)C(=O)N1CCOc1cccc(Br)c1 (centres undefined) | 41% | ? | 9 | -17 | 21%
CC(O)C1CCC2C3CC[C@H]4CC(O)CCC4(C)C3CC3(OCCO3)C12C (some centres undefined) | -6% | -6 | -3 | 4 | -24%
Cc1nn(C)c(C)c1N1C(=O)c2cccc3c(Br)ccc(c23)C1=O | -25% | -74* | -3 | -9 | -3%
CS/C(N)=N/N=C/c1c(O)ccc2ccccc12 | 86% | 21 | 29* | 58* | 74%
Cc1ccc(NC(=O)c2csc(-c3ccccc3)c2C)cc1 | 194% | -13 | 54* | 199* | i
COc1ccc(CNC(=O)CSCc2nc(-c3ccccc3C)oc2C)cc1 | · | -15 | · | · | ·
CC(C)c1ccc(NC(=O)c2sccc2-n2cccc2)cc1 | 36% | 47 | 56* | 158* | -13%
COC(=O)C(O)(c1ccc2c(c1)CCCN2)C(F)(F)F (centres undefined) | · | 0 | -6 | -10 | 8.3µM*
Cc1c2ccccc2nc2ccccc12 | · | -9 | · | · | ·
Cc1cc2oc(=O)cc(C)c2cc1NC(=O)CCl | ? | -100* | 30* | 21 | 4.7µM*
O=C(COC(=O)C1CC(=O)N(CCc2ccccc2)C1)c1ccc[nH]1 (centres undefined) | -2% | -9 | · | · | -1%
c1ccc2[nH]c(SCCN3CCOCC3)nc2c1 | · | 36 | 20* | 25 | 72%
COc1cc(/C=N/N=C2/C(=O)Nc3ccccc32)cc(OC)c1O | 0% | 72 | 1 | -2 | 24%
SMILES | Pf growth 48h | HCMV inh | CHX counter | Shiga inhibitor | Pf growth 96h
COC(=O)c1cc(NC(=O)c2cc(-c3ccc(Cl)cc3)oc2C(F)(F)F)ccc1N1CCOCC1 | 12µM* | -18 | 1 | 3 | ?
CN(C)c1ccc(/C=N/NC(=O)c2ccco2)cc1 | 80% | 27 | 41* | 73 | 481%
CCCC12CN3CC(CCC)(CN(C1)C3c1ccc(OC(C)C)cc1)C2=O (centres undefined) | · | 3 | · | · | ·
COc1ccc(CNC(=O)c2sc3nc4n(c(=O)c3c2C)CCC4)cc1 | · | 16 | · | · | ·
COc1cc(SC)ccc1C(=O)NCc1ccccc1 | 1% | -35 | 26* | 36* | ?
O=C(CSc1nc2ccccc2o1)Nc1ccc(Cl)cc1 | 62% | -15 | 22* | 83* | ·
CCOc1ccc(NC(=O)c2cn(C)c(=O)c3cc(OC)c(OC)cc23)cc1 | · | 24 | · | · | ·
CCCCn1c(C)c(C(=O)OCC)c2c(CN3CCCC3)c(O)ccc21 | · | -24 | 1 | 18 | 4.7µM*
CC1(C(=O)NS(=O)(=O)Cc2ccccc2)CCN1C(=O)Cc1ccccc1Cl (centres undefined) | · | -62* | · | · | ·
CC1(C)CN=C(Nc2ccc(F)c(Cl)c2)S1 | ? | -10 | 7 | 13 | ?
CCCSc1nc(N)c2c3c(sc2n1)CN(C)CC3 | ? | · | 16 | 35 | ?
COC(=O)C1=C(c2ccc(F)cc2OCc2ccccc2)C[C@@H]2CC[C@H]1N2C(=O)NCc1ccco1 | ? | -2 | · | · | ?
CCOc1cc(/C=C2/COc3ccccc3C2=O)ccc1OCC(=O)N(C)C | 1% | 24 | 22 | -6 | ?
CC(C)c1ccc(CNc2n[nH]c(-c3ccco3)n2)cc1 | · | 99 | · | · | ·
COc1ccc(OCC(=O)N2CCN(C(=O)COc3ccc(Br)cc3)CC2)cc1 | ? | 40 | 1 | -8 | 30%
O=C(Nc1cccn2ncnc12)C(F)(F)F | 243% | -15 | 12 | -17 | 32%
Cc1cccc(N(C)C(=O)c2cnn(-c3ccccc3)c2C)c1 | -3% | -4 | 24* | 40* | 22%
CSc1nc(-c2ccccc2)c(C#N)c(=O)[nH]1 | 80% | -24 | -4 | -10 | 48%
COc1ccc(C(CC(=O)Nc2cc(OC)cc(OC)c2)n2cccc2)cc1 (centres undefined) | 13µM* | -15 | -1 | -6 | ?
Cn1c(CO)cnc1SCC(=O)c1ccc(F)cc1 | 58% | 32 | 24* | 75* | 34%
C/C(N)=C(/C#N)C(=O)COC(=O)c1ccccc1Oc1ccccc1 | -14% | -23 | 3 | 9 | 57%
CCC[C@H](CN[C@@H](CNC)[C@H](C)CC)NCCc1cc(C(F)(F)F)cc(C(F)(F)F)c1 | 4.1µM* | -78* | -8 | -16 | 2.1µM*
CC1(C)C2([N+](=O)[O-])CN3CC1([N+](=O)[O-])CN(C2)C3C(O)C(O)C(O)CO (centres undefined) | 12% | 24 | 1 | -4 | 1%
O=C(/C=C/c1ccc(Br)cc1)c1ccc(NC2=NCCCS2)cc1 | ? | -100* | 11 | 7 | ?
COCCNC(=O)C(OC(=O)c1ccco1)c1ccc(OC)cc1 (centres undefined) | · | 10 | · | · | ·
CN(C)/C=C1\Cc2ccccc2C1=O | 19% | 117 | 46* | 113* | 7%
CCCCCC[N+](C)(C)CCSSCC[N+](C)(C)CCCCCC | -1% | 5 | 3 | 77 | -1%
CN1c2ccccc2C(=O)NC1c1ccc([N+](=O)[O-])s1 (centres undefined) | ? | -10 | 1 | 18 | ?
